Laboratory results published in PubChem BioAssay AID623978 (Broad Institute, 2012).
Results with a measured potency or affinity are listed apart. Records with an inconclusive call do not appear. Calls of active or inactive are those of the source.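 The calls were made as follows: active = every replicate run active, each with half-maximal inhibition reached at or below twice the top valid dose; inconclusive = runs disagree, or fits are weak or poor; inactive = every run inactive, including upward signal shifts.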

Target: Glycogen synthase kinase-3 alpha (Homo sapiens) (UniProt P49840)
Experiment: human GSK3 alpha kinase inhibition, dose response, selectivity assay for GSK3beta inhibitor project, biochemical, microfluidics, dry powder samples, set 2 (AID 623978)
Settings: GSK3a microfluidic mobility shift, percent conversion; series mostly up to 35 µM

Chain of Glycogen synthase kinase-3 alpha (Homo sapiens) (P49840 whole entry, looked up): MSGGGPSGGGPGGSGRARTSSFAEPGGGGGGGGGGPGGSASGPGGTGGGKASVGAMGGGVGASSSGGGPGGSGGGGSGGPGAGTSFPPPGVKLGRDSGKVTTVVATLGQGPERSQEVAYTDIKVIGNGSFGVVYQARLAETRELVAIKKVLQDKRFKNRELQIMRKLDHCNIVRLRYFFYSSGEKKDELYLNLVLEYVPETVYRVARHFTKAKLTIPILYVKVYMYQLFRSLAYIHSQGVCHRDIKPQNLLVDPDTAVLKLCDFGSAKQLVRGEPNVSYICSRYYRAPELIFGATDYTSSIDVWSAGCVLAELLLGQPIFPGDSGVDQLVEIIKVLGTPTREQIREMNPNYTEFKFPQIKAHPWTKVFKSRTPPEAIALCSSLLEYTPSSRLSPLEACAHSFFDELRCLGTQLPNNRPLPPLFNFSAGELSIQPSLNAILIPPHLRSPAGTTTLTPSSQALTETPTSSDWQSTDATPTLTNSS

outcome, inactive:
COc1cc(C(=O)N2CCN(c3ccccn3)CC2)cc(OC)c1OC
O=C(Cc1cccc2ccccc12)Nc1cn(C2CCC2)cn1
Cc1ccc(S(=O)(=O)N2CCN(CC(=O)N/N=C/c3ccccn3)CC2)cc1
